Screens from PubChem BioAssay.
mHTT-CaM PPI inh: mHTT-calmodulin interaction abrogation. P42858. AlphaScreen His-mHTT/GST-CaM binding, luminescence. inhibition, % at 15 µM. 3.6% of 190,000 active
Pf apPOL inh: Pf-apPOL DNA polymerase inhibition; Recombinant Pf-apPOL, molecular beacon fluorescence, 1.5 h; inhibition, % at 10 µM; 0.25% of 210,000 active; AID 1794808
Numbers stand for hits; – = inactive; · = no result shown; + = active, no number; ! = not active in a repeat. Shown is part of a subset that was picked to be rich in hits. Rule as the data show it: active = inhibition above about 50%; inactive = the rest.

SMILES	mHTT-CaM PPI inh	Pf apPOL inh
O=C(Cc1c([N+](=O)[O-])cc([N+](=O)[O-])cc1S(=O)Cc1ccccc1)Nc1ccccc1 (centres undefined)	84	–
COc1cccc(C2=NC(C)(CC(C)C)NC(c3ccccc3O)C2)c1 (centres undefined)	98.0	–
Cc1ccc(Nc2nc(-c3ccc(F)cc3)cs2)cc1	–	–
C=CCSc1nnc2c(n1)OC(c1ccc(C(=O)O)cc1)N(C(C)=O)c1ccccc1-2 (centres undefined)	–	–
Cc1cc(Br)ccc1NC(=O)Cn1cnc(C)c(C)c1=O	–	–
Cc1cc(C(=O)Nc2ccc(F)c(F)c2)nc2ccnn12	–	–
Cc1ccc(-c2cc(C(=O)NC3CCCC3)ccn2)s1	–	–
COc1cccc(C(=O)Nc2ccc(-n3nncc3-c3ccccc3)cc2)c1OC	57.0	–
COc1ccccc1CNS(=O)(=O)c1ccc(F)c(C(=O)Nc2ccc(F)c(F)c2)c1	–	–
COc1ccc(C2CCC3(CCC(=O)N3CCOC(=O)C(C)C)CC2)cc1 (centres undefined)	–	–
Cc1ccc(CN2C(=O)c3ccccc3C2C(=O)NC2CCC(C)CC2)cc1 (centres undefined)	–	–
O=C(c1ccccc1)N1CCC(CCNS(=O)(=O)c2ccc(F)cc2)CC1	–	–
CN(C)c1ccc2nc3ccc(=O)cc-3sc2c1	59.0	·
Cc1ccc(/C=C/C23NC(=O)CCN2c2ccccc2C3(C)C)cc1 (centres undefined)	55	–
CCOc1cc(/C=C2/C(=O)ON=C2C)ccc1OCc1ccccc1F	–	–
CCCC1CCc2c(sc(NC(=O)c3cccnc3)c2C(N)=O)C1 (centres undefined)	–	–
CC(=O)c1ccc2c(c1)C1C=CCC1C(c1cc3c(cc1Br)OCO3)N2 (centres undefined)	–	–
CCS(=O)(=O)c1ccc(-c2nnc(NC(=O)c3c[nH]c4ccccc34)o2)cc1	–	–
CCC(=O)N1CCc2ccccc2C1C(=O)N1CCN(C2CCCCC2)CC1 (centres undefined)	–	–
Oc1c(C(Nc2ccccn2)c2ccc3c(c2)OCO3)ccc2cccnc12 (centres undefined)	98.9	–
Cc1ccc(C(=O)NC2CCS(=O)(=O)C2)cc1 (centres undefined)	–	–
COc1ccc(Nc2nc(Cl)nc(Nc3cccc([N+](=O)[O-])c3)n2)cc1	78.0	–
Cn1cnc2cc(NCc3nc4ccccc4n3Cc3ccccc3)ccc21	88!	–
O=C(Nc1ccc(Cl)c(Cl)c1)c1ccc(F)c(S(=O)(=O)NCc2cccs2)c1	81	–
COc1cc(CN2CCCCCCC2)cc(OC)c1O	72	–
SMILES	mHTT-CaM PPI inh	Pf apPOL inh
O=S(=O)(c1ccccc1F)N1CCC(c2ccccc2)C1 (centres undefined)	–	–
O=C(COc1ccccc1)Nc1nnc(CSc2ccccc2)o1	–	–
O=C(Nc1ccccc1Cl)N1CC2CCCN2c2ccccc21 (centres undefined)	81.4	–
O=c1[nH]c2ccc(Cl)cc2c(-c2ccccc2)c1Sc1ncn[nH]1	–	–
O=C(Nc1nnc(C2CC(=O)N(c3ccc(F)cc3)C2)o1)c1ccc(Cl)cc1 (centres undefined)	–	–
COc1cc(C(C[N+](=O)[O-])c2c(C)[nH]c3ccccc23)cc(OC)c1OC (centres undefined)	–	–
C=CS(=O)(=O)N(Cc1ccccc1)[C@H](CO)CC(C)C	–	–
CC(C=Cc1ccccc1)=NOC(=O)c1ccccc1Cl	·	–
Cc1c(C)c2cc3c(-c4ccccc4)coc3cc2oc1=O	–	60.0
COc1ccccc1NC(=O)c1cc2c(n1C)CCN(Cc1cccc(C)c1)C2	63	–
Cc1ccccc1-c1nnc(-c2cccc([N+](=O)[O-])c2)o1	–	–
O=[N+]([O-])c1cc(C(F)(F)F)ccc1N1CCCCC1	·	–
Cc1cccc(N2CCN(C(=O)c3ccc4c(=O)n5c(nc4c3)SCC5)CC2)c1C	–	–
O=C(NCc1ccccc1)c1ccc(NC(=O)N2CC3CCCN3c3ccccc32)cc1 (centres undefined)	–	–
Cc1cc(NC(=O)CSc2nc3c(cnn3-c3ccc(Cl)cc3)c(=O)[nH]2)no1	–	–
COc1ccccc1C1C(C#N)=C(N)SC(N)=C1C#N	–	–
CC1C(=O)N2CCCc3cc(NC(=O)C(=O)NC4CC4)cc1c32 (centres undefined)	–	–
CSc1cccc(NC(=O)N2CCc3c(c(-c4nc(C5CC5)no4)nn3C)C2)c1	52	–
CC(C)C(=O)NC(c1ccc2c(c1)OCO2)c1cc(Cl)c2cccnc2c1O (centres undefined)	62	–
CCCOc1nccnc1N1CCC(NC(=O)NCC)C1 (centres undefined)	–	–
COc1cccc(CNC(=O)C2CCCN(C(=O)c3cccc(C(F)(F)F)c3)C2)c1 (centres undefined)	–	–
O=C(COc1ccc(Cl)cc1)N1CCC(N2CCc3ccccc32)CC1	86	–
CCOC(=O)c1cnc(-c2ccccc2)nc1N1CCSCC1	–	–
CCC(=O)NC1CCc2[nH]c3ccc(C)cc3c2C1 (centres undefined)	–	–
O=C(Cc1cccs1)Nc1cnc(-c2cccc(Cl)c2)nc1	–	–
CCSc1ccc(Cc2nnc(NC(=O)c3ccc(S(=O)(=O)N(C)C)cc3)o2)cc1	61	–
COc1cc(Br)cc(/C=C/c2ccc3cccc(O)c3n2)c1O	–	–
